Sampled rows, rich in hits. Any-hit rate of the full collection: about 4.2%.
NALP3 yeast inh = inhibitors of NALP3 inflammasome in yeast. Yeast reconstituted NLRP3/ASC/caspase-1, beta-gal luminescence, 24 h. inhibition, % at 10 µM. 330,000 compounds, 0.39% hits;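 active means inhibition of 50% or more; inactive means inhibition below 50%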;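 further: plate controls were induced DMSO wells for no effect and uninduced yeast grown without galactose for full effect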
tim10-1 inh = inhibits growth of tim10-1 mutant yeast | S. cerevisiae tim10-1 ts strain growth, BacTiter-Glo, 24 h | inhibition, % at 20 µM | 330,000 compounds, 2.2% hits | AID 463190;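 active means inhibition of at least 40%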;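 further: mutant grown at 25 °C; 0% = DMSO wells with yeast and 100% = wells holding no yeast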
V-ATPase pH = yeast V-ATPase proton transport regulation by pHLuorin. 350,000 compounds, 0.37% hits. S. cerevisiae, pHLuorin cytosolic pH fluorescence. AID 504577. response, % at 10 µM; in the data active means response mostly above about 7.3%, no sharp cut-off; inactive means mostly below about 5.4%; further: actives read high
TIM10 inh = inhibits growth of TIM10 yeast strain | inhibition, % at 10 µM | 330,000 compounds, 1.4% hits | S. cerevisiae TIM10 strain growth, BacTiter-Glo luminescence, 24 h | AID 463195;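 active means inhibition of 40% or more at the single tested concentration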;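 further: wild-type TIM10 isogenic control strain grown at permissive 25 °C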
NALP1 inh = blocks the NALP1 inflammasome reconstituted in yeast. S. cerevisiae NALP1/ASC/caspase-1 growth, X-gal OD620, 72 h. inhibition, % at 10 µM. 280,000 compounds, 0.61% hits. AID 2071; in the data active means inhibition mostly above about 24%, no sharp cut-off; inactive means mostly below about 32%
tim23-1 inh = growth inhibitors of tim23-1 mutant yeast | S. cerevisiae tim23-1 growth, BacTiter-Glo luminescence, 24 h | inhibition, % at 20 µM | 330,000 compounds, 1.3% hits;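 active means growth inhibition of the mutant yeast at or above 50%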;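 further: temperature-sensitive mutant grown at 25 °C; plate controls were DMSO-treated mutant yeast for no effect and medium wells lacking yeast for full effect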
Active calls of the source: *; . = no result shown.

SMILES	NALP3 yeast inh	tim10-1 inh	V-ATPase pH	TIM10 inh	NALP1 inh	tim23-1 inh
O=C1NC(=Nc2ccccc2)S/C1=C\c1cccn1-c1ccccc1	-7	-2	-5	-8	39*	-8
COc1ccc(C(C(=O)NC(C)C)N(C(=O)CCC(=O)Nc2nccs2)c2ccccc2F)cc1 (stereo unspecified)	-13	1	-4	7	33*	7
C/C(=N\NC(=O)c1ccc(Cl)cc1)c1cccs1	.	.	12*	.	8	.
O=C(C1=C[C@H](c2csc3ccccc23)C[C@H](OCCCCO)O1)N1CCN(Cc2ccccc2)CC1	5	10	4	1	30*	14
COc1ccc(/C=N/NS(=O)(=O)c2ccc(F)cc2)cc1CN1CCSCC1	2	-2	0	6	30*	-1
O=C(/C=C/c1cccc([N+](=O)[O-])c1)c1ccc([N+](=O)[O-])o1	.	.	177*	.	.	.
CCOc1ccc(OCCOCCn2ccnc2)cc1	7	11	2	-2	10	13
Cc1cccc(NC(=O)c2cccc(S(=O)(=O)Nc3c(C)n(C)n(-c4ccccc4)c3=O)c2)c1	.	.	1	.	.	.
CCC1C/C(=C\c2cccnc2)C(=O)/C(=C/c2cccnc2)C1 (stereo unspecified)	.	.	4	.	76*	.
Cn1cnnc1Sc1ccc(C(=O)OCC(=O)NCC(F)(F)F)cc1[N+](=O)[O-]	7	9	5	-7	4	5
Cc1cc(C)nc(/N=C(\N)Nc2ccc(OCCC(C)C)cc2)n1	-2	-88	-8	-10	33*	-80
CN(C)CCNC=C(C(=O)Nc1ccc(Cl)cc1Cl)C(=O)Nc1ccc(Cl)cc1Cl	31	15	1	9	80*	14
CCOC(=O)c1c(-c2ccccc2)oc2ccc(OCC)cc12	11	18	0	-6	30	-5
Cc1cc(NC(=O)CSCc2nc(-c3cccc(F)c3)oc2C)no1	18	27	-3	-8	40*	18
O=C(COc1ccccc1Cl)N1CCNC1=O	4	-25	0	-11	.	-13
Cc1ccc(CNc2nc(-c3cccnc3)nc3ccccc23)cc1	16	31	-3	-5	10	43
O=C(NCCN1CCOCC1)c1noc2c1CCc1ccccc1-2	-2	-1	1	6	23*	5
COC(=O)c1c(NC(=O)CN2C(=O)NC3(CCC(C(C)(C)C)CC3)C2=O)sc2c1CCCCC2 (stereo unspecified)	20	26	0	6	34	17
CC(=O)N1CCc2cc(S(=O)(=O)CCC(=O)NCc3cccs3)ccc21	11	5	1	1	10	5
CC(C)c1ccc(NC(=O)C2CCN(C(=O)[C@@H]3Cc4ccccc4CN3)CC2)cc1	3	-1	-3	-5	32*	15
CCC(C)c1ccc(OCCn2ccnc2)cc1 (stereo unspecified)	1	24	1	4	53*	6
Cc1[nH]c(C(=O)O)c(C#N)c1C(=O)c1ccccc1	4	8	-1	6	4	5
N#Cc1ccc(OCC(=O)NCCc2ccccn2)cc1	6	-14	1	8	36*	3
CN1CCOc2cc(S(=O)(=O)Nc3ccc(F)cc3)ccc21	-3	17	1	2	26*	7
Cc1cc(N2CCC(C)CC2)nc(NCc2ccccc2)n1	8	25	-3	20	69*	19
SMILES	NALP3 yeast inh	tim10-1 inh	V-ATPase pH	TIM10 inh	NALP1 inh	tim23-1 inh
c1ccc(-c2oc3ncnc(NCCCN4CCOCC4)c3c2-c2ccccc2)cc1	36	22	0	-23	-6	13
CC(=O)c1ccc(OCC(O)CN2CCN(Cc3ccccc3)CC2)cc1 (stereo unspecified)	9	-17	-1	-1	41*	-11
COc1ccc(OCC(=O)c2c[nH]c3ccccc23)cc1	12	-2	2	-21	8	14
COc1ccc(S(=O)(=O)NNC(=O)c2ccccc2-n2cccc2)cc1	24	19	0	24	36*	6
Cc1ccccc1C(C)NC(=O)COC(=O)Cn1cc(C(F)(F)F)ccc1=O (stereo unspecified)	15	-8	-4	2	.	-1
O=C1C=CC(=O)N1CCCCCCN1C(=O)C=CC1=O	.	.	.	.	112*	.
O=C1CCCN2N=C(SCC(=O)Nc3cccc(C(F)(F)F)c3)SC2=N1	21	8	-4	-9	2	-1
O=C(CCN1C(=O)C2CC=CCC2C1=O)Nc1cccc(S(=O)(=O)N2CCCCC2)c1 (stereo unspecified)	12	3	1	11	.	13
O=c1oc(-c2ccc([N+](=O)[O-])cc2)nc2ccccc12	9	1	0	29	-1	11
COc1ccc(C2=NO[C@@H]3[C@@H]4C[C@@H]([C@H]5C(=O)N(C)C(=O)[C@@H]45)[C@H]23)c(OC)c1	9	-10	-3	6	10	9
Cc1ccccc1-c1nc2ccc(Cl)cc2c(=O)n1O	19	-39	1	-15	0	10
COc1cccc(-n2cc(CNCc3cn(C)nc3-c3ccccc3F)cn2)c1	-7	11	14*	7	12	9
O=C(O)/C=C/c1cn(-c2ccccc2)nc1-c1cccc([N+](=O)[O-])c1	12	17	-3	-8	2	27
CCOC(=O)C1=CN(Cc2cccc(Br)c2)S(=O)(=O)NC1C (stereo unspecified)	.	25	-3	0	.	44
O=C(CSCc1ccc(F)cc1)NCc1ccc(F)cc1	6	9	-1	5	28*	4
CN(C(=O)CSc1nnc(-c2ccc(F)cc2)n1C)C1CCS(=O)(=O)C1 (stereo unspecified)	3	-3	10*	7	.	1
O=C(CSc1ncnc2c1oc1ccccc12)Nc1nccs1	8	-9	-1	-28	11	2
CCc1ccccc1NC(=O)NNC(=O)CCc1ccccc1	13	2	0	0	0	-1
COCCN1Cc2cccc(C(=O)Nc3cccnc3)c2C1=O	9	25	-4	11	14	9
Cc1[nH]c2ccccc2c1C(=O)CSc1n[nH]c(N)n1	12	0	13*	18	2	18
Cc1cc(C)c2cc(CN(CCN(C)C)C(=O)Nc3ccccc3Cl)c(=O)[nH]c2c1	21	9	-1	4	28*	1
CCOc1ccc(S(=O)(=O)N2Cc3ccccc3CC2C(=O)NCCCn2ccnc2)cc1 (stereo unspecified)	13	8	2	0	10	8

Screens deposited in PubChem by several laboratories.
